These sequences were tested against ANG (assay: pooled miR-30 sensor sort-seq; sequence = guide strand). Details: shRNA.
With TTCACAGTATCTGTCATCCCGG the sensor-assay potency score (higher = more potent) was -0.736. Sequence TCACAGATGGCCTTGATGCTGC has a sensor-assay potency score (higher = more potent) of -0.333. With TGCTTTCACAGTATCTGTCATC the sensor-assay potency score (higher = more potent) was -1.22. TGTACCTGGAGTTATCCTGAGC was tested, and the sensor-assay potency score (higher = more potent) was -1.14. TAGGTTTTCTCTGTGAGGGTTT gave a sensor-assay potency score (higher = more potent) of 0.619. TTGATGTCTTTGCAGGGTGAGG gave a sensor-assay potency score (higher = more potent) of -1.52. Sequence TTGATGCTGCGCTTGTTGCCAT has a sensor-assay potency score (higher = more potent) of -0.23. TCTGTGAGGGTTTCCATTCTTG gave a sensor-assay potency score (higher = more potent) of -0.487. With TTTCACAGTATCTGTCATCCCG the sensor-assay potency score (higher = more potent) was 0.634. With TTATCCTGAGCCAGGGTCGGTG the sensor-assay potency score (higher = more potent) was -1.46. In the case of AATGTGTTGATGTCTTTGCAGG, the sensor-assay potency score (higher = more potent) is reported as -1.22.

Each sequence was assayed against ANK1 in the same assay as above. Details: shRNA.
With TTGGTCTTGGTTTCTATCTGGG the sensor-assay potency score (higher = more potent) was -0.274. Work on TTGCAGGTATGAGACAATCGAG yielded a sensor-assay potency score (higher = more potent) of -1. Sequence TATCTGTCGAACCACCTTGCGA has a sensor-assay potency score (higher = more potent) of -1.29. In the case of TTGACTTTGGCTTTGTTCTGGA, the sensor-assay potency score (higher = more potent) is reported as 0.642. Sequence TCGGTGACCGCGTCGATCGAGG has a sensor-assay potency score (higher = more potent) of -1.26. For TGTGGTGTGAAATTGACGCTGG, the sensor-assay potency score (higher = more potent) was 0.797. TTCTCTTCATCAACATCCCTGG was tested, and the sensor-assay potency score (higher = more potent) was -0.331. TAGAATGATTTCTTTGTGCAGA gave a sensor-assay potency score (higher = more potent) of -0.0456. In the case of TCACTGACTAACACGAAACTGG, the sensor-assay potency score (higher = more potent) is reported as -0.214. TAGCTTCGGCACAAAATCCAGC gave a sensor-assay potency score (higher = more potent) of -0.878. In the case of TTCTAGAATGATTTCTTTGTGC, the sensor-assay potency score (higher = more potent) is reported as 0.132. TCTCTTCTGACCTCTGACCTTC gave a sensor-assay potency score (higher = more potent) of -0.43. With TCTATCTGTCGAACCACCTTGC the sensor-assay potency score (higher = more potent) was 0.271. TGCACCTGTCGCGTCATCCTGC was tested, and the sensor-assay potency score (higher = more potent) was -1.06. In the case of TCATCTGTCATGCAGTAGCAGC, the sensor-assay potency score (higher = more potent) is reported as -1.12. For TCGTATTGCAACAGGAGCCGGA, the sensor-assay potency score (higher = more potent) was -0.769. Sequence TATTCTGAAACTCATTCCCCTG has a sensor-assay potency score (higher = more potent) of -1.12. Sequence TTGCGAATGATCTTCTTGGTGA has a sensor-assay potency score (higher = more potent) of 0.462. TGGACAAGTCTATCTGTCGAAC showed a sensor-assay potency score (higher = more potent) of -1.67. Work on TTCATCTTCCGAGACATCCAGG yielded a sensor-assay potency score (higher = more potent) of -0.548. For TTAGTGACAAGCTCATCCGGGA, the sensor-assay potency score (higher = more potent) was -0.401. TTGATGTTTCCATAGTGACTGG gave a sensor-assay potency score (higher = more potent) of -0.739. For TTGGTGACGGCATTCTCCGGGA, the sensor-assay potency score (higher = more potent) was -0.46. TTGTGCAGCATCTTGCAGGTAT gave a sensor-assay potency score (higher = more potent) of 0.193.

The sequences below were run against ANKRD22 in the same assay as above. Details: shRNA.
With TACAAGAGCCTCATTCTGCTTT the sensor-assay potency score (higher = more potent) was -0.0713. ATCTGTAGCATTAACTTCGACG gave a sensor-assay potency score (higher = more potent) of -1.27. With TATCCAGTGAGCTCTCACCATG the sensor-assay potency score (higher = more potent) was -1.62. TTGACATTAGCATTTCTTCTTA showed a sensor-assay potency score (higher = more potent) of -0.439. Sequence TAAATTTTTTCTTCACAGCATA has a sensor-assay potency score (higher = more potent) of -1.16.

— the OligoGym collection
Further: reference of the scale not given here.
